Assay in all cases: NCI-60 one-dose screen, 48 h (100 = growth as untreated, 0 = no growth, -100 = all killed)
Assay [1] relates to SK-MEL-2 melanoma. To be noted: 10 µM.
Assay [2] has as its system EKVX NSCLC. To be noted: 10 µM unless noted.
Assay [3] has as its system SN12C renal. To be noted: 10 µM unless noted.
Assay [4] concerns UO-31 renal. To be noted: 10 µM unless noted.
Assay [5] concerns TK-10 renal. To be noted: 10 µM unless noted.
Assay [6] relates to ACHN renal. To be noted: 10 µM unless noted.
Assay [7] has as its system CAKI-1 renal. To be noted: 10 µM unless noted.
The test system of assay [8] is A498 renal. To be noted: 10 µM unless noted.
Assay [9] relates to CCRF-CEM leukemia. To be noted: 10 µM unless noted.
Assay [10] relates to MOLT-4 leukemia. To be noted: 10 µM unless noted.
Assay [11] has as its system SR leukemia. To be noted: 10 µM unless noted.
Assay [12] relates to OVCAR-8 ovarian. To be noted: 10 µM unless noted.
The subject of assay [13] is OVCAR-5 ovarian. To be noted: 10 µM unless noted.
The subject of assay [14] is OVCAR-4 ovarian. To be noted: 10 µM unless noted.
The test system of assay [15] is SK-OV-3 ovarian. To be noted: 10 µM unless noted.
Assay [16] relates to IGROV1 ovarian. To be noted: 10 µM unless noted.
Assay [17] concerns OVCAR-3 ovarian. To be noted: 10 µM unless noted.
Assay [18] has as its system HS 578T breast. To be noted: 10 µM.
The test system of assay [19] is NCI/ADR-RES ovarian. To be noted: 10 µM unless noted.
Assay [20] deals with RPMI-8226 leukemia. To be noted: 10 µM unless noted.

SMILES strings stand for the structures. This is part of a sample that, as a whole, favours compounds with a hit. Of some 83,000 tested, about 20% had one in any assay.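 Activity criterion: percent growth below 10, measured after cells in 96-well plates were exposed to a single compound concentration for 48 hours.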 Values without a mark were called inactive. Calls of active or inactive are those of the source.

As for `Fc1ccc(NCc2cn(-c3ccccc3)nc2-c2ccc(OCc3ccccc3)cc2)cc1Cl`, the growth in assay [1] was 91.9%; in [2], 85.7%; in assay [3], 91.6%; in [4], 75%; in assay [5] it was 93.7%; in [6], 91%. Also, the growth is 82.9% in assay [7]; 119% in [8]; 92% in assay [9]; 85.8% in assay [10]; 96.1% in [11]; 105% in [12]. The growth in assay [13] is 86.6%; in assay [14] it was 97.5%; in [15] it was 82.3%; in [16], 96.9%; in assay [17], 97.3%; in [18], 104%. Also, the growth in [19] was 95.4%.
For `COc1cnc2c(c1)C(=O)c1c-2n(CCCNC2=NCCS2)c(=O)c2cc(Cl)ccc12`, the growth in assay [1] was 90.5%; in assay [2], -35.8% (active); in [3] it was -49.4% (active); in [4], -80.6% (active); in assay [5], -17.7% (active); in assay [6], -91.8% (active). The growth is -91.8% (active) in [7]; -13% (active) in assay [8]; -23% (active) in assay [9]; -41.5% (active) in [10]; 2.52% (active) in [11]; -31.2% (active) in assay [20]. Moreover, the growth was -25.1% (active) in assay [12]; 4.29% (active) in [13]; 49.5% in assay [14]; 20.9% in assay [15]; -57% (active) in [16]; -67.9% (active) in assay [17]. Also, the results for the growth in assay [18] and in assay [19] were 85.8% and -14.5% (active), respectively.
For the compound `CCCCCCCC(=O)SCC/C=C/[C@@H]1CC(=O)NCc2cccc(n2)C2=N[C@@](C)(CS2)C(=O)N[C@@H](C(C)C)C(=O)O1`, the growth in assay [1] was -1.86% (active); in assay [2], 22.2%; in [3] it was 22.6%; in assay [4], -8.17% (active); in [5], -16.1% (active); in assay [6], -11.8% (active). Further, the growth in assay [7] is -38.8% (active); in assay [9] it was 30.6%; in [10], 14.3%; in assay [11], 13.7%; in [20], 14.3%; in assay [12], 7.64% (active). In addition, the growth was 6.82% (active) in assay [13]; 18.3% in assay [14]; -31.4% (active) in assay [15]; 3.42% (active) in assay [16]; -26.5% (active) in assay [17]; 15.4% in assay [18]. Moreover, the growth in assay [19] is 6.46% (active).
With `C=C1[C@@H](O)C[C@H]2C(C)(C)C[C@H](Cl)C[C@]2(C)[C@H]1C[C@H](O)[C@H]1CC(=O)NC1=O`, the growth in assay [1] is -70.4% (active); in [2], -25.1% (active); in [3] it was -28.9% (active); in assay [4], -26.1% (active); in [5], -18.6% (active); in [6] it was -26.2% (active). The growth was 1.87% (active) in [7]; -76% (active) in [8]; 0.532% (active) in assay [9]; -11.2% (active) in assay [10]; 7.18% (active) in assay [11]; -0.0704% (active) in [20]. Further, the growth is -18% (active) in assay [12]; -10.8% (active) in assay [13]; -36.3% (active) in [14]; -29.7% (active) in assay [15]; -15.4% (active) in [16]; -27.4% (active) in assay [17]. The figures for the growth in assay [18] and in assay [19] were -15.7% (active) and -2.98% (active), respectively.
With `CCc1nc2cc(F)c(/C=C/C(=O)NO)cc2c(=O)n1CCc1ccccc1`, the growth in [1] is 9.96% (active); in assay [2], 25.7%; in assay [3], 13.6%; in [4] it was -15% (active); in assay [5], 1.94% (active); in assay [6], 3.69% (active). The growth is 0.745% (active) in assay [7]; -14.1% (active) in assay [8]; 3.07% (active) in [9]; 3.34% (active) in [10]; 15.1% in [11]; 11.6% in [12]. The growth in assay [13] is 23.6%; in [14], 15.4%; in [15], 1.17% (active); in assay [16], 32.2%; in assay [17], 7.99% (active); in assay [18], 43.3%. For the same compound, the growth in assay [19] was 2.43% (active).
`CCc1nc2cc(/C=C/C(=O)NO)c(F)cc2c(=O)n1CCc1ccccc1`: the growth in assay [1] is 35%; in assay [2] it was 20.6%; in [3], 3.45% (active); in assay [4], -28.7% (active); in [5] it was -5.84% (active); in assay [6] it was 1.28% (active). Moreover, the growth is -1.21% (active) in [7]; -16.5% (active) in [8]; 2.77% (active) in [9]; -2.57% (active) in assay [10]; 8.11% (active) in [11]; 12% in [20]. Moreover, the growth is 6.53% (active) in [12]; 25.4% in assay [13]; 11% in assay [14]; -4.18% (active) in assay [15]; 26.1% in assay [16]; 5.14% (active) in assay [17]. Further, the results for the growth in assay [18] and in assay [19] were 54% and -11.3% (active), respectively.
With `O=C1CC(c2cccc(F)c2)c2c(n[nH]c2-c2ccc(Cl)cc2)N1` (stereo not given), the growth was 110% in [1]; 85.1% in assay [2]; 92.8% in [3]; 79.3% in [4]; 94.1% in assay [5]; 90% in assay [6]. Besides, the growth in [7] was 77.7%; in [9], 101%; in assay [10], 88%; in assay [11], 89.3%; in assay [20], 81.8%; in assay [12], 85.9%. In addition, the growth is 84.7% in [13]; 95.4% in [14]; 86.4% in assay [15]; 101% in assay [16]; 100% in [17]; 91.2% in assay [18]. Besides, the growth in [19] is 93.9%.
As for `CCCCCCC1(/C=N/NC(N)=O)NC(=O)NC1=O` (stereo not given), the growth is 98.8% in [1]; 91.8% in [2]; 105% in assay [3]; 87.2% in assay [4]; 99.1% in assay [5]; 105% in assay [6]. In addition, the growth in assay [7] is 91.7%; in [9], 102%; in [10], 101%; in [11], 102%; in assay [20] it was 111%; in assay [12], 105%. For the same compound, the growth in [13] was 89%; in assay [14], 98%; in [15], 83.2%; in assay [16], 105%; in assay [17], 111%; in assay [18], 114%. In addition, in assay [19], the growth is 100%.

For the origin of these results see PubChem BioAssay (NCI).
